In the library only some 2% were active in any assay of this set; here they are far more common.
Fam108B inh: Fam108B inhibition, counter-screen for RBBP9 inhibitors | inhibition, % at 9.51 µM | hit rate 0.33% among 300,000 | recombinant Fam108B, FP-Rh probe fluorescence polarization | AID 1947;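 active = inhibition above the screen mean inhibition plus 3 SD, computed separately per campaign, cut at about 18% in these data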;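 also: inhibitors lower polarization as less probe binds the enzyme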
LYPLA1 inh: blocks human lysophospholipase 1, a PME1 counter-screen | O75608 | recombinant LYPLA1, FP-Rh probe fluorescence polarization | inhibition, % at 5.9 µM | AID 2174 | hit rate 0.16% among 320,000;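 active = inhibition above the mean of all tested compounds plus 3 SD, set per campaign, cut at about 14% in these data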;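 also: inhibitors block serine hydrolase probe labeling of LYPLA1 so polarization falls; 0% = enzyme with DMSO and 100% = wells lacking LYPLA1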
Target sequence (O75608 whole entry, looked up): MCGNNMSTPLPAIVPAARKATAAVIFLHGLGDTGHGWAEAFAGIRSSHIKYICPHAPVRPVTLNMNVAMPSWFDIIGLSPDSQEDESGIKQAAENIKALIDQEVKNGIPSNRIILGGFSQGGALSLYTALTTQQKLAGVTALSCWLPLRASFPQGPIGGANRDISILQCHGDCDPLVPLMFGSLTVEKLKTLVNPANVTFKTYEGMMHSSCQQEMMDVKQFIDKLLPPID
PME-1 primary: PME-1 (human) inhibition | recombinant PME-1, FP-Rh probe fluorescence polarization | inhibition, % at 5.9 µM | hit rate 0.53% among 320,000 | Q9Y570;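 active = inhibition above the campaign mean of all compounds plus 3 SD, cut at about 26% in these data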;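 also: competitive labeling of PME-1 active site by serine hydrolase directed probe; 0% = PME-1 with DMSO and 100% = wells lacking PME-1 enzyme; inhibitors block probe labeling so polarization falls and inhibition rises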
PREPL inhibitor: inhibitors of human prolyl oligopeptidase-like enzyme PREPL; AID 2751; inhibition, % at 5.96 µM; hit rate 0.68% among 320,000; recombinant PREPL, fluorescence polarization activity-based probe; Q4J6C6; in the data active = inhibition above about 43%;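 also: 0% = enzyme with DMSO and 100% = wells lacking enzyme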
LYPLA2 counter: LYPLA2 (human) inhibition in PME1 counter-screen; inhibition, % at 5.9 µM; hit rate 0.38% among 320,000; recombinant LYPLA2, FP-Rh probe fluorescence polarization;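 active = inhibition above the screen-wide mean plus 3 SD, limit set per campaign, cut at about 26% in these data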;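 also: 0% = LYPLA2 with DMSO and 100% = wells lacking LYPLA2 enzyme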
Target sequence (O95372 whole entry, looked up): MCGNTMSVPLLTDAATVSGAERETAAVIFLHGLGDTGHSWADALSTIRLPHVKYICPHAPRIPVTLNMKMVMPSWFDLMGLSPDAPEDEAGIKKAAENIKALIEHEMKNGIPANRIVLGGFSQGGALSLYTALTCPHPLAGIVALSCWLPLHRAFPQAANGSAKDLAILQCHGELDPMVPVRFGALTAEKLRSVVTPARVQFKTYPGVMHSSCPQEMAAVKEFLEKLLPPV
GSTO1 counter: counter-screen for RBBP9 inhibitors: inhibitors of human GSTO1; P78417; recombinant GSTO1, activity-based probe fluorescence polarization; inhibition, % at 5.96 µM; hit rate 1.1% among 300,000;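 active = inhibition above the campaign mean inhibition plus 3 SD, cut at about 35% in these data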;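 also: 0% = GSTO1-1 with DMSO and 100% = wells lacking GSTO1-1 enzyme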
Fam108b inh conf: Fam108b (mouse) hydrolase inhibition, confirmation assay. inhibition, % at 9.51 µM. AID 1978. recombinant Fam108b, FP-Rh probe fluorescence polarization. hit rate 44% among 930. shares compounds with Fam108B inh;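 active = inhibition above a limit from the primary screen, the mean over all compounds plus 3 SD, cut at about 19% in these data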;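 also: 0% = median of active Fam108b wells and 100% = catalytically dead S170A mutant; inhibitors free the probe so polarization falls as inhibition rises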
Fam108b ABPP HTS: mouse ABHD17B inhibition; shares compounds with Fam108B inh; recombinant Fam108b, gel-based ABPP, fluorophosphonate probe; inhibition, % at 20 µM; hit rate 44% among 260; AID 588649; in the data active = inhibition above about 40%
* = called active by the depositor; x = no result shown; ! = a repeat was not active.

SMILES	Fam108B inh	LYPLA1 inh	PME-1 primary	PREPL inhibitor	LYPLA2 counter	GSTO1 counter	Fam108b inh conf	others
c1cc2c3c(cccc3c1)NC1(CCC3(CC1)Nc1cccc4cccc(c14)N3)N2	36*	-8	47*	35	8	28	7
O=C(CSc1cnc2ccccc2n1)c1ccc(F)cc1	-1	-1	6	9	3	0	x
c1ccc(-c2nc3ccccc3[nH]2)cc1	5	2	-3	5	7	5	x
COC(=O)N/N=C/c1cc(N=Nc2ccccc2Cl)ccc1O	22*	-18	-2	22	-14	-3	-3
CCc1ccc(S(=O)(=O)N=C2C=C(Sc3ncn[nH]3)C(=O)c3ccccc32)cc1	x	x	x	x	x	x	x	Fam108b ABPP HTS=60*
CCOc1cc(/C=C2\N=C(SC)SC2=O)cc([N+](=O)[O-])c1OC(C)=O	22*	8	14	4	8	5	7
COc1ccc(OCCC(=O)OCC(=O)NCc2ccccc2OC)cc1	4	1	-2	-1	0	6	x
Fc1ccc(-c2nc(-c3cccs3)[nH]c2-c2ccc(F)cc2)cc1	19*	4	15	6	15	-2	6
CSc1ccc(C(=O)C2CCCN(C(=O)Cc3nonc3C)C2)cc1 (centres undefined)	3	0	1	0	7	5	x
CCCCCCn1nc(C(=O)Nc2nc3c(s2)CCCC3)c2ccccc2c1=O	3	-1	-4	6	-2	3	x
Cc1ccc(S(=O)(=O)N=C2C=C(Sc3ncn[nH]3)C(=O)c3ccccc32)c(C)c1	x	x	x	x	x	x	x	Fam108b ABPP HTS=95*
Cc1[nH]c2ccccc2c1/C=N/Nc1nc(Nc2ccc(F)cc2)nc(N2CCOCC2)n1	22*	-15	19	12	-3	-3	7
O=C(Nc1nc(-c2ccccc2)cs1)c1ccccc1NS(=O)(=O)c1ccc(F)cc1	24*	-7	18	18	3	-57	6
COc1cccc(N=Nc2ccc3ccccc3c2O)c1	19*	-5	7	9	-4	0	5
O=C(NCCN1CCN(c2cccc(Cl)c2)CC1)Nc1ccccc1	1	4	7	0	12	9	x
Cc1cc(-c2ccccc2)nc(Cl)c1C#N	0	-4	-1	-12	1	0	x
Nc1ccc(C(=O)N/N=C\c2cc(N=Nc3cccc4ccccc34)ccc2O)cc1	21*	-5	40*	14	7	6	18
CCCC#CCN1CCN(C23CC4CC(CC(C4)C2)C3)CC1	18*	1	4	-7	3	1	0
COc1cccc(C=NNC(=O)c2[nH]c(C)c(C(=O)NN=Cc3cccc(OC)c3O)c2C)c1O	x	x	x	x	x	x	x	Fam108b ABPP HTS=95*
COc1cc(O)c2c(c1)OC(C)(C)CC2=O	-1	0	5	-1	2	-2	x
O=C1NN(c2cccc(Br)c2)C(=O)/C1=C/c1ccc(-c2cc([N+](=O)[O-])ccc2O)o1	20*	-9	0	4	-4	-27	-12
CN(/N=C/c1ccc(O)cc1O)c1nc(-c2ccccc2)cc(-c2ccccc2)n1	33*	-9	23	28	8	-3	19*
O=C(O)CSc1ccc(NC(=O)Nc2ccccc2F)cc1	7	1	-2	-1	3	5	x
CC(Sc1nnc(NCc2ccccc2)s1)C(=O)Nc1ccc2c(c1)C(=O)c1ccccc1C2=O (centres undefined)	38*	-16	22	42	0	-99	19*
CCCN(CCC)C(=O)CSc1nc2n[nH]c(C)c2c(=N)n1-c1ccc(OC)cc1	5	-1	2	28	-2	4	x
SMILES	Fam108B inh	LYPLA1 inh	PME-1 primary	PREPL inhibitor	LYPLA2 counter	GSTO1 counter	Fam108b inh conf	others
O=C(c1cc[n+]([O-])cc1)N1CCCC(N2CCN(c3cccc(C(F)(F)F)c3)CC2)C1 (centres undefined)	-1	4	-3	13	25	1	x
Cn1c(=N)n(CC(=O)c2ccc(Cl)c(Cl)c2)c2ccccc21	21*	5	19	42	12	-3	6
Cc1ccc2nc(/C(C#N)=C\c3ccc(N4CCCCC4)c([N+](=O)[O-])c3)[nH]c2c1	31*	-8	68*	27	15	-10	0
N#Cc1c([N+](=O)[O-])cc([N+](=O)[O-])cc1S(=O)(=O)Cc1ccccc1	x	-13	20	9	-10	x	x
Cc1ccc(S(=O)(=O)N(C)C)cc1NC(=O)c1cc(=O)c2ccccc2o1	21*	-3	2	-1	-3	6	33*	Fam108b ABPP HTS=0
COc1ccc(CN2C(=O)c3c(c(C)n(C)c3C)C2C(=O)NC2CCC(C)CC2)cc1 (centres undefined)	24*	-1	-5	9	-5	7	-2
COC(=O)c1ccc(OCCOCCOc2cccc3ccc(C)nc23)cc1	-5	1	3	9	5	1	x
CC(C)(C)C(=O)Nc1ccc(C(=O)Nc2cc(NC(=O)c3ccc(NC(=O)C(C)(C)C)cc3)cc(C(=O)O)c2)cc1	-3	-8	-7	-5	-5	-8	x
CCn1cnc2sc(C(=O)N3CCN(c4ccc(OC)cc4)CC3)c(C)c2c1=O	4	0	-3	16	2	4	x
CCCN(CC(=O)Nc1ccccc1C)C(=O)Cc1coc2cc(C)ccc12	2	-4	-6	14	-2	-2	x
Cc1cc(N2CCN(C)CC2)nc2ccc(NC(=S)N3CCC4(CC3)OCCO4)cc12	2	2	5	30	7	0	x
CC1=NN(c2ccccc2)C(=O)/C1=C/C=C/C=C/N(C)C	-39	-24	-41	-25	-47	-42	x
CCOC(=O)c1c(C)[nH]c(C(=O)N/N=C\c2ccccc2O)c1C	19*	-11	4	12	-2	-11	-10
CCOC(=O)c1c(C)[nH]c(C)c1C(=O)COC(=O)/C=C/c1ccco1	x	1	-4	-4	-2	x	x
COc1cc(OC)cc(C(=O)Nc2ccc(N3CCN(C(=O)c4cccs4)CC3)cc2)c1	5	1	-4	20	1	-4	x
CN(CC(=O)Nc1ccc(F)cc1)CC(=O)N1CCCC1	x	4	9	15	2	x	x
Cc1nn(-c2ccccc2)c(Cl)c1C=NNc1ccc(S(=O)(=O)Nc2ccccc2C(=O)O)cc1[N+](=O)[O-]	x	x	x	x	x	x	x	Fam108b ABPP HTS=0

Screening data as filed in PubChem.
